The text below walks through data of the supplement of paper PMC10849652.

Common to all, as to assay: log2 fold change, soluble protein after heating vs DMSO (PISA); higher = thermal stabilisation; K562 cells, 10 uM, 30 min; active = over 0.2 and 3.5 SD of the protein, either way, in both replicates (recomputed)
Compound in test [1]: C1=CC2=NC=CN=C2C=C1/C=C/3\C(=O)NC(=O)S3
An outline of the steps: (§1)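 K562 cells at 2×10^6 cells/mL were exposed to 10 μM compound for 30 min, then aliquots were heated for 3 min across 48°C-58°C, pooled, and extracted in PBS containing 0.5% NP-40 at 4°C. The supernatant after 21,000xg for 90 min was taken as soluble protein and measured by TMTpro 16plex LC-MS/MS with channel sums equalised. Thermal stability is reported relative to control samples, with values from duplicates. Fold changes are given on a log2 scale.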

Compound in test [2]: C1=CC=C(C=C1)C2=NC(=C(N2)C3=CC=NC=C3)C4=CC(=C(C=C4)Cl)O
An outline of the steps: as §1

Compound in another test: C#Cc1cccc(Nc2ncnc3cc(OCCOC)c(OCCOC)cc23)c1 [erlotinib]
The essentials: as §1

Compound in test [3]: C/C(=N\NC(=O)C1=CC(=CC=C1)S(=O)(=O)N2CCOCC2)/C3=C(C=CC(=C3)Cl)O
An outline of the steps: as §1

Compound in test [4]: C1=CC(=CC=C1C2=NC3=C(N2)C=C(C=C3)C(=O)N)OC4=CC=C(C=C4)Cl
The essentials:
as §1

Compound in test [5]: C1=CC2=C(C=CC(=C2)/C=C\3/C(=O)NC(=NCC4=CC=CS4)S3)N=C1
The essentials:
as §1

Compound in test [6]: C1=CC=C2C(=C1)C3=NNC4=CC=CC(=C43)C2=O
The essentials:
as §1

Compound in test [7]: C1CCN(C1)C(=O)NC2=CC=CC(=C2)NC3=NC=C(C(=N3)NCCC4=CN=CN4)Br
The essentials:
as §1

Compound in test [8]: C1CN(CCC1(CC2=CC=C(C=C2)Cl)N)C3=NC=NC4=C3C=CN4
The essentials:
as §1

Compound in test [9]: C1=CC(=C(C=C1Cl)C2=NC3=NC=CN=C3C(=N2)NC4=CC=NC=C4)F
An outline of the steps:
as §1

About 7,900 targets were measured; listed, in parts, are those with a hit and a random draw of the rest. About 0.6% of all pairs of compound and target were hits. Values without a mark were called inactive.

UniProt Q5THK1, sequence (Q5THK1 whole entry, looked up): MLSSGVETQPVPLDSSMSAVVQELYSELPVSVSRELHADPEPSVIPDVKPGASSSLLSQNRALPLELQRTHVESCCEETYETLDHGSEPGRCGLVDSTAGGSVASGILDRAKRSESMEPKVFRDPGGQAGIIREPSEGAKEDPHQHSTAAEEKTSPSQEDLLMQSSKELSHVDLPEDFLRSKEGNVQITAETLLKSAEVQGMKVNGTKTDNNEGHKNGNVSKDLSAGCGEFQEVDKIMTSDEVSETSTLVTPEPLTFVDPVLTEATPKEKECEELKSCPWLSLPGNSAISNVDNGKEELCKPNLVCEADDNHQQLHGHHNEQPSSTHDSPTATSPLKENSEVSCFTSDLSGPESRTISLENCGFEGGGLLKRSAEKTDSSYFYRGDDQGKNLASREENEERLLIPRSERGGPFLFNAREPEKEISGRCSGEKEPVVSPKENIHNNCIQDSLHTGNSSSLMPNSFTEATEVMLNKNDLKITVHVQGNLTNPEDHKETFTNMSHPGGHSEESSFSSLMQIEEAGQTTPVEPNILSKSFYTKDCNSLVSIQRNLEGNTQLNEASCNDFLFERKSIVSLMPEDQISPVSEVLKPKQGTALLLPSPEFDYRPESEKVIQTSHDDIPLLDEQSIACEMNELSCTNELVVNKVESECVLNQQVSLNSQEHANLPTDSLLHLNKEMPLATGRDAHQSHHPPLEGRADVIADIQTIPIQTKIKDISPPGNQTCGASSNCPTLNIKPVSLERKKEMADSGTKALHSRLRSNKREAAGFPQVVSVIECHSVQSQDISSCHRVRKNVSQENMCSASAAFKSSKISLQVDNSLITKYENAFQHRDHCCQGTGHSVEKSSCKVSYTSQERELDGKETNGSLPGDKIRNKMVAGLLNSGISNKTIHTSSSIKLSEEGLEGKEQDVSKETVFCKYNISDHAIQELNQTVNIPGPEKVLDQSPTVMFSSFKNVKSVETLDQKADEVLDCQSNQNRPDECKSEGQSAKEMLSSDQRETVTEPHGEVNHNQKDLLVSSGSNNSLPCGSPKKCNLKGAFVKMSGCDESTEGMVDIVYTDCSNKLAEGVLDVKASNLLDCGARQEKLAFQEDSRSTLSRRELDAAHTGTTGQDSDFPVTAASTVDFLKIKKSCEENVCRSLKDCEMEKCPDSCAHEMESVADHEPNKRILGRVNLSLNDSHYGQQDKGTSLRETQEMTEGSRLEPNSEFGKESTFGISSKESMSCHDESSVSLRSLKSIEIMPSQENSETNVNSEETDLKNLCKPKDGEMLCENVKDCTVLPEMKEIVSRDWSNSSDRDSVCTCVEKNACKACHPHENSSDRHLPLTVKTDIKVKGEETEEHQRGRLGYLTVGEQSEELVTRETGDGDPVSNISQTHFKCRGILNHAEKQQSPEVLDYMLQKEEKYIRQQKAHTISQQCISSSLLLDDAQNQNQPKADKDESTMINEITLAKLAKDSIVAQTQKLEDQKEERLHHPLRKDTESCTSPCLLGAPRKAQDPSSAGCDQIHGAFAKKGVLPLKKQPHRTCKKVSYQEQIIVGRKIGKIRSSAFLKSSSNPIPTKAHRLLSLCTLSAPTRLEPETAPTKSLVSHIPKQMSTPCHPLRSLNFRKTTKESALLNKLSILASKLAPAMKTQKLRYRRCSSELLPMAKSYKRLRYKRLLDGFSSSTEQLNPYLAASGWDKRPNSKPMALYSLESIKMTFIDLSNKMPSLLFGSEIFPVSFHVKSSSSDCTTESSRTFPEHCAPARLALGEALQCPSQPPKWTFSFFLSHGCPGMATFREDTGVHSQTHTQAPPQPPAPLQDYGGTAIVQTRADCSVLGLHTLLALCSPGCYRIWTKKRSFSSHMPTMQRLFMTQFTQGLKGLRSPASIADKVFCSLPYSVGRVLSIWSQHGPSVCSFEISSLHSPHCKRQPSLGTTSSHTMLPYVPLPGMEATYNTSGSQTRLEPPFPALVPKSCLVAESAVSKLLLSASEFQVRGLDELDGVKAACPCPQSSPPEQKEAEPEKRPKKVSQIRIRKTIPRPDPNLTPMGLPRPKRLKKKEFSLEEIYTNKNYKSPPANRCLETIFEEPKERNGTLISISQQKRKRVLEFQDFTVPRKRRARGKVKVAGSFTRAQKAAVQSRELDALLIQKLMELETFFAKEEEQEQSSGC
UniProt O94806, sequence (O94806 whole entry, looked up): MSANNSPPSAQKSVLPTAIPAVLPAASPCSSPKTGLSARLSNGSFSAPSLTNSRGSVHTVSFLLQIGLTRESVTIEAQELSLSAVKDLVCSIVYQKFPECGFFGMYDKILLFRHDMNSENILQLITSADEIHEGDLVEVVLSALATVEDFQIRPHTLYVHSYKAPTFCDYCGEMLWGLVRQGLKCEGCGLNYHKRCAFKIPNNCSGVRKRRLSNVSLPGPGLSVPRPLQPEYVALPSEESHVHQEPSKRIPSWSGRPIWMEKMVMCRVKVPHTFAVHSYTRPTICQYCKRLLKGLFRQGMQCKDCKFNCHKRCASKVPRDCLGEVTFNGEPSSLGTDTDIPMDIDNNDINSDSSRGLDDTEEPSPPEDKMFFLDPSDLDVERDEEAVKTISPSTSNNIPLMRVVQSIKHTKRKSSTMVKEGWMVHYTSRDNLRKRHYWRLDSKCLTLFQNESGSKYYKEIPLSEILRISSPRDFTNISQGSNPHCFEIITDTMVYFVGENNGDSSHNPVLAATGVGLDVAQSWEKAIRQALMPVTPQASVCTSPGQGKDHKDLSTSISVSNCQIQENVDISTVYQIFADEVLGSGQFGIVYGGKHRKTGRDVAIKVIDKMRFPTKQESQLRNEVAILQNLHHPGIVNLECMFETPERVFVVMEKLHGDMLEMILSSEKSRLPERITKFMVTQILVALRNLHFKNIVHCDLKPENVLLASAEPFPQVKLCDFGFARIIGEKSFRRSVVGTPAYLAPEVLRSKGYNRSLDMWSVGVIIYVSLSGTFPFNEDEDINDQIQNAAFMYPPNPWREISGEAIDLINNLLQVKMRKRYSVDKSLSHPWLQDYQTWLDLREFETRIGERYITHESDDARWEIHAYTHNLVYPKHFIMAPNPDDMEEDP
UniProt Q9BZL4, sequence (Q9BZL4 whole entry, looked up): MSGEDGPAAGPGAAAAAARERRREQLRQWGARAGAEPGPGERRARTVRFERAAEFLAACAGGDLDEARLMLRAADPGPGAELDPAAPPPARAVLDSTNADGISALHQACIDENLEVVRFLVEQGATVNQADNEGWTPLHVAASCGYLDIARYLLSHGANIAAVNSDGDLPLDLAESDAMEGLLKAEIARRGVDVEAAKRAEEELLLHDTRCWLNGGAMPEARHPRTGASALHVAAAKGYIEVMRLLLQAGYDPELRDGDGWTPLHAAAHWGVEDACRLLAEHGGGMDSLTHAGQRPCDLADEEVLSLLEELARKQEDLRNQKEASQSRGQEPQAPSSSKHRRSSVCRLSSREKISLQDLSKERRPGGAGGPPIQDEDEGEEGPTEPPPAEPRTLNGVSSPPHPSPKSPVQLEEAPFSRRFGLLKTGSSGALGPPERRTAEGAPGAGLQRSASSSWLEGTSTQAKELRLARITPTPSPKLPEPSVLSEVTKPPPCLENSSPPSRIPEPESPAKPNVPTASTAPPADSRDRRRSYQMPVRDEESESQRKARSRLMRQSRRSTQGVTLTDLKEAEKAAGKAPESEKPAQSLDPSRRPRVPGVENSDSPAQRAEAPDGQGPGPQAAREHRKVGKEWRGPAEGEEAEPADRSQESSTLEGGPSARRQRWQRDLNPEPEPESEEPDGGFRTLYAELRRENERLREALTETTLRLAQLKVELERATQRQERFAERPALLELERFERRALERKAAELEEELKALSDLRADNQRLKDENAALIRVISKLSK
UniProt P41247, sequence (P41247 whole entry, looked up): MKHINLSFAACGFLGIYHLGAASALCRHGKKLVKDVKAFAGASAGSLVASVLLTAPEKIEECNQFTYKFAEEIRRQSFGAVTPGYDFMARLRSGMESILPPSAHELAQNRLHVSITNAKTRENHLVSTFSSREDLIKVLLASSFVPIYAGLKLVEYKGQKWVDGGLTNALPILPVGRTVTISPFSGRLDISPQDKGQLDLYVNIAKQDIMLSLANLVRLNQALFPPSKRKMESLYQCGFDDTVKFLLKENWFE
UniProt Q14289, sequence (Q14289 whole entry, looked up): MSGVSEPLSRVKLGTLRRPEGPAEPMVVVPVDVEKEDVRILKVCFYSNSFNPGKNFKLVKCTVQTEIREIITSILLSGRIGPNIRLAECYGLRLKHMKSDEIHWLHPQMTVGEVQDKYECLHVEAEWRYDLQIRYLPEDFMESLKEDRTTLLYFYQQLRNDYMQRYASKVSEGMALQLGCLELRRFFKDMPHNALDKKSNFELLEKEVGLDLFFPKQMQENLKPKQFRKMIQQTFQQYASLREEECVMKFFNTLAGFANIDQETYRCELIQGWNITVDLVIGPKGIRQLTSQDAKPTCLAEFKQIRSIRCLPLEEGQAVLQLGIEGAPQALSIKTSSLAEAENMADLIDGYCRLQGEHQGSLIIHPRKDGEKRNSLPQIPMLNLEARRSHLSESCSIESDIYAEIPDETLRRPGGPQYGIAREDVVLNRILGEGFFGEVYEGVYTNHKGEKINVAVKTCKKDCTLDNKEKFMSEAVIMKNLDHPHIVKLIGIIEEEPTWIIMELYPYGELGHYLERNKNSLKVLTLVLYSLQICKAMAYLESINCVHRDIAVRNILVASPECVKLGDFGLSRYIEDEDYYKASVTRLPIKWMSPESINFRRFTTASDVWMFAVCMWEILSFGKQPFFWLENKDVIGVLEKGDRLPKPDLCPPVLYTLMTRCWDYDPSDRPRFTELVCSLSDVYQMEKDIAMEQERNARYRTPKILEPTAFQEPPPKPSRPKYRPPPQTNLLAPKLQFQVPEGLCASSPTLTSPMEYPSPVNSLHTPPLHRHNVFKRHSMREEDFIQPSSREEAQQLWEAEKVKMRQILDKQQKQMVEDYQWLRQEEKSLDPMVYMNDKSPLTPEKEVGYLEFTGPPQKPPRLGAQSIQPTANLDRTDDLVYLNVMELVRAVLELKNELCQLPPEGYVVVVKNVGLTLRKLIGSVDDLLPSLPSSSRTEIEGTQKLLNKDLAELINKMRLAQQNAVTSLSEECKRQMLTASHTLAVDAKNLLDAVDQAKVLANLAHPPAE

On to PLCXD1 (UniProt Q9NUJ7), for which the values for the log2 fold change in test [1] and in [2] were 0.025 and -0.012, respectively.
For the target PTK2B (UniProt Q14289), the log2 fold change with erlotinib is 0.225; in test [3] it was 0.063; in test [4] it was 0.059; in test [5], 0.048; in test [1], 0.058; in test [2], 0.008. Further, the log2 fold change in test [6] was -0.066; in test [7], 0.025; in [8], 0.105.
For the target PI4K2B (UniProt Q8TCG2), the log2 fold change with erlotinib is -0.003; in test [3] it was -0.008; in [4], 0.065; in test [5] it was 0.004; in [1], 0.016; in test [2], -0.019. The log2 fold change in [6] was -0.007; in test [7] it was 0.048; in test [8], -0.173.
For PUF60 isoform 2 (UniProt Q9UHX1), the log2 fold change in [3] is 0.242; in test [5] it was -0.242; in test [1] it was 0.086; in test [2], 0.05; in test [6], 0.046; in test [7], -0.148. Further, the log2 fold change in test [8] was -0.148.
Take PRR14L (UniProt Q5THK1): the log2 fold change in test [3] was -0.168; in test [5], 0.16; in test [6], -0.091; in test [7] it was 0.166; in [8], -0.023.
With PKM isoform 2 (UniProt P14618), the log2 fold change in test [3] was -0.004; in test [9], 0.075; in [5], -0.005; in test [1], -0.18; in test [2], -0.048; in test [6] it was 0.04. In addition, the log2 fold change was -0.047 in test [7] and 0.003 in [8].
In the case of PRKD3 (UniProt O94806), the log2 fold change with erlotinib is 0.051; in test [3] it was 0.373; in test [4] it was 0.013; in [5] it was -0.197; in test [1], 0.034; in test [2], 0.055. Further, the log2 fold change in test [6] was -0.507.
Turning to PSMA3 (UniProt H0YJ03), the log2 fold change in [3] was -0.698 (active); in test [5], 0.095; in test [2], -0.065; in test [6], -0.006; in test [7] it was -0.027; in test [8], 0.2.
On to PGK2 (UniProt P07205), for which the log2 fold change was -0.055 in [3]; -0.082 in test [9]; 0.152 in test [5]; -0.018 in [1]; -0.057 in test [2]; -0.012 in test [6]. Moreover, the log2 fold change in test [7] is 0.034; in test [8] it was 0.029.
In the case of PPP1R12C (UniProt Q9BZL4), the log2 fold change was -0.13 in the test with erlotinib; -0.011 in test [9]; -0.059 in [4]; 0.064 in test [1]; 0.037 in test [2]; -0.05 in [7]. The log2 fold change in test [8] is -0.238.
As to PCF11 (UniProt O94913), the log2 fold change is 0.04 in test [3]; -0.082 in test [5]; 0.111 in test [1]; -0.191 in test [2]; 0.083 in test [6].
With PEX5 isoform 4 (UniProt P50542), the log2 fold change with erlotinib is -0.133; in [3] it was -0.143; in test [9] it was -0.036; in test [4] it was 0.076; in test [5] it was 0.048; in test [2], 0.016. Moreover, the log2 fold change was -0.082 in [6], 0.097 in test [7] and -0.078 in test [8].
Turning to PSD3 (UniProt Q9NYI0), the log2 fold change in test [3] is -0.022; in test [5], 0.1; in test [2] it was -0.001; in test [6], 0.018.
On to PSMC1 (UniProt G3V4X1), for which the log2 fold change with erlotinib is 0.149; in test [4], -0.001.
Turning to POGZ (UniProt Q7Z3K3), the log2 fold change in the test with erlotinib was 0.006; in test [3], 0.085; in test [9], 0.044; in test [4], 0.033; in test [5] it was -0.172; in test [2], 0.023. Further, the log2 fold change is 0.082 in test [6], 0.026 in test [7] and 0.115 in test [8].
Turning to PNPLA4 (UniProt P41247), the log2 fold change with erlotinib is 0.426; in test [3] it was 0.13; in test [4], -0.176; in test [5], -0.148; in test [1] it was 0.133; in [2], -0.084. Further, the log2 fold change was 0.059 in test [6], 0.108 in test [7] and 0.029 in test [8].
